Consider eight compounds from PubChem BioAssay (NCATS).

Unmarked numbers belong to inactive results. Records with an inconclusive call do not appear. Activity calls are given as the source filed them. Unless noted, calls come from the whole dose curve; as a rule, active = well fitted curve in the direction sought with a large enough effect; inconclusive = small, poorly fitted or top-dose-only effect, or another doubt; inactive = no such curve, though single readings can be large; an effect the other way counts as inactive or inconclusive.

The nature of assay [1]: Confirmation and Secondary Assay for Modulators of Hemoglobin Beta Chain Splicing at IVS2 654 locus (AID 910).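 Note: per-well total GFP intensity by laser scanning cytometry after 2-day treatment; % of control where 0% means no effect.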 The settings on record: HeLa EGFP-654 splicing reporter, GFP fluorescence, 48 h; series mostly up to 46.1 µM. A digest of the protocol:
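HeLa cells stably carrying EGFP interrupted by mutant beta-globin IVS2-654 intron (CMV-driven) were treated with compound for 2 days at 37C; corrected splicing was scored as total peak GFP intensity per well (488 nm excitation, 500-520 nm emission).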

The nature of assay [2]: Confirmation and Secondary Assay for Modulators of Hemoglobin Beta Chain Splicing at IVS2 705 locus (AID 930).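 Note: HeLa cells stably expressing the EGFP-705 splicing reporter; GFP fluorescence per well restored by corrected splicing of the IVS2-705 intron in EGFP; % of control where 0% means no effect.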 The conditions noted are these: HeLa EGFP-705 splicing reporter, GFP fluorescence, 48 h; series mostly up to 46.1 µM. A digest of the protocol:
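Assay measures total GFP intensity per well in HeLa EGFP-705 cells after 2 days with compound; mis-splicing normally truncates EGFP, so fluorescence indicates corrected splicing.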

Assay [3] deals with Cytochrome P450 2C9 (Homo sapiens) (UniProt P11712). Description: qHTS Assay for Inhibitors and Substrates of Cytochrome P450 2C9 (AID 883). Note: potency is the fitted concentration of half-maximal effect; nearly all actives have a fitted effect of over 60% in size. The conditions noted are these: recombinant CYP2C9, luciferin-H luminescence, 60 min; series mostly up to 57.1 µM. A digest of the protocol:
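Human CYP2C9 (10nM) hydroxylated Luciferin-H (100uM, at its KM) to luciferin in 25mM KPO4. Compound was preincubated 10 min at 37C, then NADPH regeneration started a 60 min reaction at 37C. Luminescence was read after detection reagent, normalized to 57uM sulphaphenazole.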

Assay [4] addresses ATP-dependent 6-phosphofructokinase (Trypanosoma brucei brucei) (UniProt O15648). Description: qHTS Assay to Find Inhibitors of T. brucei phosphofructokinase: hit validation (AID 492961).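 Note: luminescence reports ADP formed as PFK phosphorylates fructose-6-phosphate with ATP; % is set by controls: 0 for no effect and ±100 for the full control effect.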 The settings on record: T. brucei PFK, ADP-Glo luminescence; series mostly up to 51.4 µM. A digest of the protocol: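 PFK 1.25 nM, F6P 0.5 mM, ATP 0.1 mM, MgCl2 5 mM, 0.1 M TEA pH 8.0, Tween20 0.01%, BSA 0.1%; 45 min RT. ADP-Glo two-step detection, luminescence. qHTS titration; curve fitting with curve-class categorization.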

Assay [5] is described as follows: NFAT Signaling Pathway (AID 444; active = well fitted curve in either direction with a large enough effect, not every such curve was filed as active;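 note: carbachol stimulus at about its EC50 of 1 µM final; % is set by controls: 0 for no effect and ±100 for the full control effect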). The settings on record: Jurkat NFAT-bla M1, carbachol, beta-lactamase ratio, 5 h; at 38 µM (top of the series). An outline of the steps: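 Jurkat cells carrying an NFAT-driven β-lactamase reporter and co-transfected muscarinic M1 receptor were treated with compound plus carbachol (1 uM final, an EC50 level) for 5 h at 37 °C. CCF4 loading followed for 1 h at RT; 460/530 nm ratio gave %activity.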

Assay [6] in a line: qHTS Assay for Identification of Small Molecule Antagonists for NFkB Signaling Pathway (AID 895; active = well fitted inhibition curve with a large enough effect in the signal ratio, with a control signal flat, not every such curve was filed as active; the % refers to the signal ratio; note: % is set by controls: 0 for no effect and ±100 for the full control effect). The settings on record: NFkB beta-lactamase reporter cells, FRET ratio 460/530; series mostly up to 38.3 µM. A digest of the protocol: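 NFkB-bla ME-180 cervical carcinoma cells with beta-lactamase reporter under NFkB response element; compounds added, then TNF alpha at 10 pM final (EC50), 5 h at 37 C. LiveBLAzer substrate 2 h, room temperature; emission 460/530 nm at 405 nm excitation.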

The target in assay [7] is D(1A) dopamine receptor (Homo sapiens) (UniProt P21728). Nature of the assay: HTS Assay for Allosteric Agonists of the Human D1 Dopamine Receptor: Primary Screen for Antagonists (AID 488983).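 Note: calcium flux response to an EC80 dopamine challenge measured with no-wash dye; % is set by controls: 0 for no effect and ±100 for the full control effect; nearly all actives have a fitted effect of over 65% in size.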 The settings on record: D1 receptor cell assay, antagonist mode, qHTS titration; series mostly up to 41.8 µM. An outline of the steps: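 Calcium-flux read-out in inducible HEK293 T-REx cells expressing D1, dye-loaded 30–90 min at room temperature. Kinetic reads: 180 s after compound (agonist phase), then 180 s after an EC80 dopamine challenge.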
Sequence of D(1A) dopamine receptor (Homo sapiens) (P21728 whole entry, looked up): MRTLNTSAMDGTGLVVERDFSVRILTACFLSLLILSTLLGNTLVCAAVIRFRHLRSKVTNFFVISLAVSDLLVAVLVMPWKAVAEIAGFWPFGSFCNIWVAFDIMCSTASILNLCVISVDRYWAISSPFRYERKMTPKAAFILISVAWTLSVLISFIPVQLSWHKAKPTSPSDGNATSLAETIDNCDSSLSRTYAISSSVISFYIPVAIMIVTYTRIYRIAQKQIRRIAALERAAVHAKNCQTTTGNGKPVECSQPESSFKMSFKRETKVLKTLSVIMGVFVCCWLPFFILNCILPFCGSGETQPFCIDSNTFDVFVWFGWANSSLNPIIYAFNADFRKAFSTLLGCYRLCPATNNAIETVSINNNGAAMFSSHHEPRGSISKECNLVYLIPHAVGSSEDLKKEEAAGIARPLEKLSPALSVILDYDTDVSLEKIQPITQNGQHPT

A short description of assay [8]: Validation screen for small molecules that induce genotoxicity in human embryonic kidney (HEK293T) cells expressing luciferase-tagged ELG1 (AID 493106). Note: 0% is about no effect. The conditions noted are these: luminescence; series mostly up to 46.1 µM. An outline of the steps:
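ELG1-luciferase reporter readout (ONE-Glo, 30 min, room temperature) after 16 hr compound treatment at 37 °C of HEK293T cells at 2,000 per well. Rising luminescence flags genotoxic stress.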

For assay [9], the target named is ATPase family AAA domain-containing protein 5 (Homo sapiens) (UniProt Q96QE3). Nature of the assay: Validation screen for small molecules that inhibit ELG1-dependent DNA repair in human embryonic kidney (HEK293T) cells expressing luciferase-tagged ELG1 (AID 493107).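 Note: % is set by controls: 0 for no effect and ±100 for the full control effect; inhibitors lower the ELG1-luciferase luminescence signal; nearly all actives have a fitted effect of over 70% in size.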 The conditions noted are these: HEK293T ELG1-luciferase level, luminescence, 5-fluorouridine co-treatment, 16 h; series mostly up to 46.1 µM. An outline of the steps: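 Luciferase read-out, ONE-Glo, 30 min at room temperature, follows 16 h co-exposure at 37 C of compound and the DNA-damaging agent 5-fluorouridine. Cells: HEK293T with ELG1-luciferase fusion, 2,000 per well, DMSO as vehicle.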
Sequence of ATPase family AAA domain-containing protein 5 (Homo sapiens) (Q96QE3 whole entry, looked up, the tested form may be a part): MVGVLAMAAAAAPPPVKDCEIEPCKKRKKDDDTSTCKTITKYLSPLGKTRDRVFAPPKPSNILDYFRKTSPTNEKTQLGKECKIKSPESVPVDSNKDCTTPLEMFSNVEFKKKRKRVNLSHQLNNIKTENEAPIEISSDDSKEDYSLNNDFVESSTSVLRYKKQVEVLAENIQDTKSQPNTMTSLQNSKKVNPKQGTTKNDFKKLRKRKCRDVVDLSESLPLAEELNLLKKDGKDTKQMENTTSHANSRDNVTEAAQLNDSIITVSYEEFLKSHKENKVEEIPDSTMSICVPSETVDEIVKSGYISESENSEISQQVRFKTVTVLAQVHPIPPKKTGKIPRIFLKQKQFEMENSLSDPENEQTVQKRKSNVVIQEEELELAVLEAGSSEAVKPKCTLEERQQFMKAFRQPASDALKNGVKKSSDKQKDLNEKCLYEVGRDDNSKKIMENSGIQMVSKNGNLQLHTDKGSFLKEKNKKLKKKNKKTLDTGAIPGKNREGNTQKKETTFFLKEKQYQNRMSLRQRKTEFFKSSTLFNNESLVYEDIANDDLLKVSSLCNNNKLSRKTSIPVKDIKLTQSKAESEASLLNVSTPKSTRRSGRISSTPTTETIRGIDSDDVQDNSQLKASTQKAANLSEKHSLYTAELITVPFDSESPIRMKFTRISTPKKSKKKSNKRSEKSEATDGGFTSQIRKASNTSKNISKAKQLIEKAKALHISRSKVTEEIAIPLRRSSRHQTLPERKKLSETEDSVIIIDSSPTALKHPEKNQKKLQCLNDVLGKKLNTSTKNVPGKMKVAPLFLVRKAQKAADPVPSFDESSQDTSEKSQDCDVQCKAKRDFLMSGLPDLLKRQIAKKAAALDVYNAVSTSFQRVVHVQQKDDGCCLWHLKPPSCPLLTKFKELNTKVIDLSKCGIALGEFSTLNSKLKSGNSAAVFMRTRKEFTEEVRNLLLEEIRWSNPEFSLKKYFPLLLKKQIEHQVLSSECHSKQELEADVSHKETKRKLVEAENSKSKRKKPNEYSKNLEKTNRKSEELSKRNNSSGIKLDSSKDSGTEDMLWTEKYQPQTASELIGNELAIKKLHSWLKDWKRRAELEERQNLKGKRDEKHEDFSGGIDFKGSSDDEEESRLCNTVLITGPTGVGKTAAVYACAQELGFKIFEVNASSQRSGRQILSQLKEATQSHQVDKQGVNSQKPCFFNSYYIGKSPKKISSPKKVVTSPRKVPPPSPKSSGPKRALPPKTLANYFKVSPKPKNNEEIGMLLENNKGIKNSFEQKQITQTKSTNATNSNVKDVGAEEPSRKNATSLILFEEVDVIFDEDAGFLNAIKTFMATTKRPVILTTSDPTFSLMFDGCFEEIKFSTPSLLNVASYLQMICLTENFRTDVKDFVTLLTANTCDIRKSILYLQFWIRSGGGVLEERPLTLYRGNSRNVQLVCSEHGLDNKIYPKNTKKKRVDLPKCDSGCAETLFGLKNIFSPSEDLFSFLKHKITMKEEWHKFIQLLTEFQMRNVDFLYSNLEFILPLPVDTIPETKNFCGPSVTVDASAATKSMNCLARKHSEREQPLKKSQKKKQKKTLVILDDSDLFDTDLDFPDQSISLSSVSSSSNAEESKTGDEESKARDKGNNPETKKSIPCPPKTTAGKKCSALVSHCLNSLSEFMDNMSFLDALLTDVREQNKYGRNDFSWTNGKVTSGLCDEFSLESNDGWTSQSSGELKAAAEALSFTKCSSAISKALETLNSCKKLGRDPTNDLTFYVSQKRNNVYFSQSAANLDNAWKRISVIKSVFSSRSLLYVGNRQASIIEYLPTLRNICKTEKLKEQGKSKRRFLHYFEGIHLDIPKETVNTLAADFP

The nature of assay [10]: qHTS for Inhibitors of Cell Surface uPA Generation: Validation Assay (AID 493164).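 Note: RAW 264.7 macrophage cells exposed to compound for 18 h; 0% is about no effect.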 The conditions noted are these: mouse cells, plasminogen activation; series mostly up to 38.3 µM. A digest of the protocol: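 ATP-Lite luminescence read-out: ATP remains high when uPA activity-dependent LF translocation into the cytoplasm is blocked. RAW 264.7 cells, 18 h compound exposure at 37 C; 7-point titration, 2.45 nM to 38.3 uM final.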

The target in assay [11] is Peptidyl-prolyl cis-trans isomerase NIMA-interacting 1 (Homo sapiens) (UniProt Q13526). Description: qHTS Validation Assay to Find Inhibitors of Pin1 (AID 504536; active = well fitted inhibition curve with a large enough effect in the polarisation, with a control signal flat, not every such curve was filed as active; the % refers to the polarisation;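 note: 0% = full Pin1 enzyme wells and -100% = no-enzyme wells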). The conditions noted are these: Pin1 fluorescence polarization peptide binding assay; series mostly up to 57.5 µM. A digest of the protocol: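 Fluorescence polarization competition: compounds (titration) displace HiFluor-488-labeled Pin1-1b peptide from Pin1 (0.3 uM final) in pH 7.5 HEPES buffer with DTT, 10 min at room temperature; %Activity normalized to no-enzyme wells, curves fitted.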
Sequence of Peptidyl-prolyl cis-trans isomerase NIMA-interacting 1 (Homo sapiens) (Q13526 whole entry, looked up): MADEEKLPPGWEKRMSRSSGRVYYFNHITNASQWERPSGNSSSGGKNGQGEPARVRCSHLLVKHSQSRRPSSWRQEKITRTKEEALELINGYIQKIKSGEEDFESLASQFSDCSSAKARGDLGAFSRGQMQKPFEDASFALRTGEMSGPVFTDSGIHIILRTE

For assay [12], the target named is Phosphoglycerate kinase, glycosomal (Trypanosoma brucei brucei) (UniProt P07378). Nature of the assay: qHTS Validation Assay to Find Inhibitors of Phosphoglycerate Kinase (AID 504547).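 Note: control wells lack PGK and mark full inhibition.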 The settings on record: enzymatic PGK inhibition, coupled luminescence read-out; series mostly up to 57.5 µM. A digest of the protocol:
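In TEA buffer (100mM, pH 7.6) containing 5mM MgCl2 and 0.01% Tween-20, the GAPDH-coupled PGK reaction proceeded for 60 minutes at room temperature before a single luminescence reading using Kinase-Glo Plus.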

Assay [13] deals with phosphoglycerate mutase (Leishmania major) (UniProt Q4Q090). Nature of the assay: qHTS Validation Assay to Find Inhibitors of Phosphoglycerate Mutase (AID 504548). Note: % is set by controls: 0 for no effect and ±100 for the full control effect. The settings on record: biochemical enzyme activity; series mostly up to 57.5 µM. An outline of the steps: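 Lm PGAM at 1.25 nM final with substrate in 100 mM TEA pH 7.6, 5 mM MgCl2, 0.01% Tween-20; 45 min at room temperature. Kinase-GloPlus added, 10 min, end-point luminescence read.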
Sequence of phosphoglycerate mutase (Leishmania major) (Q4Q090 1-553): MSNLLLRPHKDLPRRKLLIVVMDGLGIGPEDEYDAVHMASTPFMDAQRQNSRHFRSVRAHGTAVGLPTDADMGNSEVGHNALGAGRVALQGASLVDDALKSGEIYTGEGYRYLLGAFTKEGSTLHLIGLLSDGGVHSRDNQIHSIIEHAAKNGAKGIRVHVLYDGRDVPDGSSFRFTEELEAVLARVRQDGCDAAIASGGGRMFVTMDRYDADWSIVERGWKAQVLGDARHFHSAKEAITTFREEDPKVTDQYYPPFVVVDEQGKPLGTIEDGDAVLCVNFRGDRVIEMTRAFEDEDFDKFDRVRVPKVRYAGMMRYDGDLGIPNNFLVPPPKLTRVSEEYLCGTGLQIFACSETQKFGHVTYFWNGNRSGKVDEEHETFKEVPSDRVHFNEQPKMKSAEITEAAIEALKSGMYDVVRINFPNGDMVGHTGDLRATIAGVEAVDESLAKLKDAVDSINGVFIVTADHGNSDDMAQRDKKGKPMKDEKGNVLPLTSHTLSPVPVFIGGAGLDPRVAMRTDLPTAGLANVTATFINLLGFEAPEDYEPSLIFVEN

A short description of assay [14]: Inducers of the Endoplasmic Reticulum Stress Response (ERSR) in human glioma: Validation (AID 504836). Note: 0% is about no effect. The settings on record: human glioma cells, ER stress response reporter; series mostly up to 38.3 µM. An outline of the steps: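 Stably transfected U87-MG human glioma cells carrying a GRP78-based luminescent sensor were seeded at 1000 cells/well, pin-dosed with compounds and incubated 16 h. Luciferase reagent was then added, and end-point luminescence was read after 10 min at room temperature.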

Assay [15] can be described thus: qHTS for Inhibitors of ATXN expression: Validation of Cytotoxic Assay (AID 588349). Note: % is set by controls: 0 for no effect and ±100 for the full control effect. The conditions noted are these: cytotoxicity counter-screen for ATXN expression inhibitors, cell viability; series mostly up to 57.1 µM. An outline of the steps: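 Cytotoxicity counter-screen: ATP-based luminescent viability (CellTiter Glo) after 72 hr exposure of HEK293 cells to a compound titration at 37 degrees C.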

Assay [16] is described as follows: qHTS for Inhibitors of ATXN expression: Validation (AID 588378). Note: % is set by controls: 0 for no effect and ±100 for the full control effect; nearly all actives have a fitted effect of over 75% in size. The settings on record: cell-based ATXN2 expression reporter assay, luminescence; series mostly up to 57.1 µM. An outline of the steps:
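Luciferase luminescence (Bright-Glo) from an ATXN2-FFLuc HEK293 line after 24 h compound exposure at 37 °C, preceded by a CellTiter-Fluor fluorescence viability read. Serial dilutions of a reference ATXN2 inhibitor and a luciferase inhibitor served as controls.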

Assay [17] addresses Glucagon-like peptide 1 receptor (Homo sapiens) (UniProt P43220). Nature of the assay: qHTS of GLP-1 Receptor Agonists: LOPAC Validation (AID 624148).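 Note: 0% is about no effect; higher luminescence signal means agonism.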 The conditions noted are these: GLP-1R agonist cell assay; series mostly up to 46.1 µM. A digest of the protocol:
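HEK293 cells stably co-expressing a cAMP-responsive luciferase reporter and a hypersensitive GLP-1R were plated 12 h at 37 °C and exposed to compounds for 4-6 hr at 37 °C, 5% CO2. Luminescence was read 12 min after adding detection reagent.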

A short description of assay [18]: qHTS of Nrf2 Activators: LOPAC Validation (AID 624149). Note: 0% is about no effect. The conditions noted are these: Nrf2/ARE reporter cell assay; series mostly up to 46.1 µM. An outline of the steps:
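Luciferase signal from ARE activation, read with Steady-Glo after 30 min at room temperature. Compounds were pin-transferred onto AREc32_Fluc cells (1000/well, OPTI-MEM/5% FBS, seeded overnight) and left 24 hr at 37 deg C.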

Assay [19] in a line: HTS Assay for Allosteric Antagonists of the Human D2 Dopamine Receptor: Hit Validation in HTRF (AID 624455). The conditions noted are these: Cells stably expressing D1 dopamine receptor, inhibition mode; series mostly up to 46.1 µM. An outline of the steps:
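Inhibition of the D1-mediated response was measured by HTRF. Cells used were a line stably expressing the D1 dopamine receptor.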

Assay [20] concerns the target Glutathione peroxidase 1 (Homo sapiens) (UniProt P07203). Description: Primary qHTS Assay for Inhibitors of Recombinant Selenoprotein Glutathione Peroxidase 1 (GPX1) (AID 1845191). Note: % is set by controls: 0 for no effect and ±100 for the full control effect; nearly all actives have a fitted effect of over 65% in size. The settings on record: recombinant GPX1, GR-coupled NADPH fluorescence, 15 min; series mostly up to 48.8 µM. An outline of the steps:
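GPX1 10 nM, GR 100 nM, GSH 1 mM, NADPH 0.5 mM, CHP 0.5 mM (final). 30-min cpd preincubation, RT. Ex340/Em450 read t=0, t=15 min.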

Sequence of Phosphoglycerate kinase, glycosomal (Trypanosoma brucei brucei) (P07378 whole entry, looked up): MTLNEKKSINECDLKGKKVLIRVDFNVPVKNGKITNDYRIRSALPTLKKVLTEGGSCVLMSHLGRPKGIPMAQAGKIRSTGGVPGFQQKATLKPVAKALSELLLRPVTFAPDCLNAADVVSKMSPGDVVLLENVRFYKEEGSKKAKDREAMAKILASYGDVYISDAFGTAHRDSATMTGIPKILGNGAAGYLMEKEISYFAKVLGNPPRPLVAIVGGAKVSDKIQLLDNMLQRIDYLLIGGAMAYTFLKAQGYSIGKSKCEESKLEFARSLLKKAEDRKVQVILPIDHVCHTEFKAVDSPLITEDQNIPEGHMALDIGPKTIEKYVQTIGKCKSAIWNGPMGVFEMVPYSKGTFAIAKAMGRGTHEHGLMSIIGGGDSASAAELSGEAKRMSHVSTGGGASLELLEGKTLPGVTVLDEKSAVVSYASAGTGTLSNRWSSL
Sequence of Glucagon-like peptide 1 receptor (Homo sapiens) (P43220 whole entry, looked up): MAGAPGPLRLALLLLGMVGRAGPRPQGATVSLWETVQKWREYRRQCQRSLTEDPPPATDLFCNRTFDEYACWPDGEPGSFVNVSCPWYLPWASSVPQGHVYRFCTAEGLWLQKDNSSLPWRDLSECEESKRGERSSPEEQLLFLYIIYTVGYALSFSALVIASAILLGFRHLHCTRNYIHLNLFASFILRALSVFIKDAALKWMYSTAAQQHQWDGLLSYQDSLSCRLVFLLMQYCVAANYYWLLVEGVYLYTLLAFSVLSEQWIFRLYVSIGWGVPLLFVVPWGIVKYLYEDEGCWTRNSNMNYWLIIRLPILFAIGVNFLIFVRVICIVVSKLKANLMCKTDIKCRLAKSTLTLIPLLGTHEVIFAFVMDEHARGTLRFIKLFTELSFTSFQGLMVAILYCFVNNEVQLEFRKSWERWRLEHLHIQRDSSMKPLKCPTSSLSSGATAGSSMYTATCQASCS
Sequence of Glutathione peroxidase 1 (Homo sapiens) (P07203 whole entry, looked up): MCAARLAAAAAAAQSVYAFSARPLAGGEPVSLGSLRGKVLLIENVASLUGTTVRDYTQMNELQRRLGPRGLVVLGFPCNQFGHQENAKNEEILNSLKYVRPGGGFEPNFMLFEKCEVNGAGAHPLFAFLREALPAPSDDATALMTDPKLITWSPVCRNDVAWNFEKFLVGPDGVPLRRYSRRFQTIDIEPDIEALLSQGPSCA
Sequence of Cytochrome P450 2C9 (Homo sapiens) (P11712 whole entry, looked up): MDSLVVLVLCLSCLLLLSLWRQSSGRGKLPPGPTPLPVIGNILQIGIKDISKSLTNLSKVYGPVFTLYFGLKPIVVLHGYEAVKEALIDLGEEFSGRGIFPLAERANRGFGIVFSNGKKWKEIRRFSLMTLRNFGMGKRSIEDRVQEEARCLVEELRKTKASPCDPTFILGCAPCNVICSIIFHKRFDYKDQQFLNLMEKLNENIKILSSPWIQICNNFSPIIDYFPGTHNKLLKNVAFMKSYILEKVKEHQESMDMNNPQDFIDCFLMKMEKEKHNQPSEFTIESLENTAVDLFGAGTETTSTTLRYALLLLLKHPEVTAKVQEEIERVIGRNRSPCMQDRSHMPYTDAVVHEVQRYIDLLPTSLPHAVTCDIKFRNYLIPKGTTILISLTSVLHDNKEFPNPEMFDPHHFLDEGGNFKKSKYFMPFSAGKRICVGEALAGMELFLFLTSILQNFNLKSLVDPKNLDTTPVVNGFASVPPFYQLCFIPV

Turning to `CCC1/C=C/C=CCC(C)C(O)[C@@](C)(O)C(=O)C(C)C(O)C(C)C(=O)C(C)C(O)C(C)C=CC(=O)O[C@H]2C(C)C(CC1)O[C@]1(CCC(C)C(CC(C)O)O1)C2C` (some centres undefined), the Potency result in [1] and in assay [2] was “inactive” in each case.

On to `COc1cc(C=C(C#N)C#N)cc(O)c1O`, for which, in assay [3], the Potency is 2510 nM (active).

As for `Oc1ccc2c3c1O[C@H]1[C@@H](O)CC[C@@]4(O)C(C2)N(CC2CCC2)CCC314` (some centres undefined), in [4], the Potency result was “inactive”.

`CCCN(CCC)C(=O)Cc1c(-c2ccc(Cl)cc2)nc2c(Cl)cc(Cl)cn12`: the activity change, negative = inhibition in assay [5] is 7.25%. For the same compound, the Potency result in [6] is “inactive”.

With `C[C@H]1C2Cc3ccc(O)cc3[C@]1(C)CCN2CC1CC1`, the compound was called inactive in assay [7], in [8], in assay [10], in assay [11], in [12] and in [13]. The compound was classed as inactive in assay [14], in assay [15], in assay [16], in assay [17], in assay [18] and in [19]. Also, the Potency entry in [9] is “inactive”.

In the case of `CC12CCC3C(CCC4=C(O)C(=O)CCC43C)C1CCC2=O` (centres undefined), the compound was called inactive in assay [7], in assay [8], in assay [10], in assay [11], in [12] and in [13]. In addition, the outcome in assay [14], in assay [15], in [16], in [17], in [18] and in assay [19] was inactive. The Potency result in assay [9] was “inactive”.

In the case of `CC1(C)[C@H](C=C(Cl)Cl)[C@@H]1C(=O)OCc1c(F)c(F)cc(F)c1F`, the Potency entry in [20] is “inactive”.

Consider `CO[C@@H]1[C@H](C)OC(O[C@H]2CC(Oc3cc4cc5c(c(O)c4c(O)c3C)C(=O)[C@@H](OC3C[C@@H](OC4C[C@H](OC6C[C@](C)(O)[C@@H](OC(C)=O)[C@H](C)O6)[C@@H](O)[C@H](C)O4)[C@H](O)[C@@H](C)O3)[C@H]([C@@H](OC)C(=O)[C@@H](O)[C@H](C)O)C5)O[C@@H](C)[C@H]2OC(C)=O)C[C@@H]1O` (some centres undefined), for which, in assay [20], the Potency result is “inactive”.
